Laboratory results: PubChem BioAssay (EPA / NIEHS)
Active and inactive are the calls of the source. How the source made its calls: active means hit-call score of the fitted dose curve at least 0.9, where 1 is the maximum; inactive means score below 0.9.

Experiment: BSK_BT_Bcell_Proliferation: Viability Assessment in the BioMAP Diversity Plus: BT Assay for B cell Proliferation (AID 2284227)
Details: primary human B cells with PBMC
Experimental: BSK_BT is a cell-based, multiplexed-readout assay that uses B cell and peripheral blood mononuclear cells, a human vascular primary cell co-culture, with measurements taken at 24 hours after chemical dosing in a microplate: 96-well plate.BSK_BT_Bcell_Proliferation is an assay component measured in the BSK_BT assay. It measures protein content, a form of viability reporter, as detected with absorbance signals by Sulforhodamine staining technology.Data from the assay component BSK_BT_Bcell_Proliferation was analyzed at the endpoint, BSK_BT_Bcell_Proliferation, in the positive analysis fitting direction relative to DMSO as the negative control and baseline of activity. Using a type of viability reporter, gain or loss-of-signal activity can be used to understand cellular changes in viability. To generalize the intended target to other relatable targets, this assay endpoint is annotated to the 'cell cycle' intended target family, where the subfamily is 'proliferation'.
The levels of cell surface (or secreted, indicated by the prefix "s") biomarker endpoints were measured by ELISA. Overt cytotoxicity to cells in confluent adherent cultures (all systems other than the BT system) was assessed by measuring total protein levels using sulforhodamine B (SRB) staining in parallel cultures at the time of biomarker measurements, indicated as SRB endpoints. For proliferation assays for adherent cell types, individual cell types are cultured at sub-confluence and relative cell numbers quantified by SRB staining at time points optimized for each system (48 h: 3C and CASM3C systems; 72 h: BT and HDF3CGF systems; 96 h: SAg system). SRB was performed by staining cells with 0.1% SRB after fixation with 10% TCA and reading wells at 560 nm.Viability and proliferation of PBMC (T cells) was quantified by Alamar Blue reduction for the SAg and BT systems. For PBMC viability (referred to as PBMC Cytotoxicity within the assay endpoint names), cells were plated (75,000/well in a 96-well plate) and then chemical samples added for 1 h before addition of activators, SEB and TSST-1 (20 ng/mL final concentration each). Cells were incubated for 90 h. Then, Alamar Blue (20 uL/well) (Invitrogen, Cat DAL1100) was added for 6 h, and the plates were read with a fluorescence microplate reader at 546/580 nm (excitation/emission). For PBMC proliferation, cells were plated and activated as above but incubated for only 16 h prior to addition of Alamar Blue. Plates were read after 6 h.

Structure (SMILES)	outcome	AC50
c1ccc2c(c1)c1cccc3ccc4cccc2c4c31	inactive	–
C=C[Si](OCC)(OCC)OCC	inactive	–
CC(C)Oc1ccccc1O	inactive	–
C#C[C@]1(O)CC[C@H]2[C@@H]3CCC4=Cc5oncc5C[C@]4(C)[C@H]3CC[C@@]21C	–	33.1 µM (active)
O=C=NC1CCC(CC2CCC(N=C=O)CC2)CC1 (configuration not stated)	–	31.2 µM (active)
Nc1cc([N+](=O)[O-])ccc1Cl	inactive	–
CC(C)(COC(=O)c1ccccc1)COC(=O)c1ccccc1	inactive	–
CCCCC(CC)COC(=O)/C=C\C(=O)OCC(CC)CCCC (configuration not stated)	–	20 µM (active)
Cc1ccc(O)c(C(C)(C)C)c1	inactive	–
CC(=O)Nc1ccccc1O	inactive	–
BrC1CCC(Br)C(Br)CCC(Br)C(Br)CCC1Br (configuration not stated)	–	28.4 µM (active)
Cc1ccc2n[nH]nc2c1	inactive	–
CNC[C@H](O)c1cccc(O)c1	inactive	–
O=[N+]([O-])c1cc(C(F)(F)F)ccc1Cl	inactive	–
O=C1CCCCCCCCCCCCCCO1	–	34.9 µM (active)
CCCCCCCCC=O	inactive	–
CC(=O)O[C@]1(C(C)=O)CC[C@H]2[C@@H]3C[C@H](C)C4=CC(=O)CC[C@]4(C)[C@H]3CC[C@@]21C	inactive	–
O=P(c1ccccc1)(c1ccccc1)c1ccccc1	inactive	–
CCCCC/C=C/C=C/C=O	–	20.1 µM (active)

Structure (SMILES)	outcome	AC50
c1ccc2sc(SN(C3CCCCC3)C3CCCCC3)nc2c1	inactive	–
CC(=O)/C=C/C1=C(C)CCCC1(C)C	inactive	–
O=C1OC2(c3cc(Br)c(O)c(Br)c3Oc3c2cc(Br)c(O)c3Br)c2c(Cl)c(Cl)c(Cl)c(Cl)c21	inactive	–
N#Cc1ccc(CC(=NNC(=O)Nc2ccc(OC(F)(F)F)cc2)c2cccc(C(F)(F)F)c2)cc1	inactive	–
CCCCCCCCCC=O	inactive	–
Cc1ccc(Nc2ccc(O)c3c2C(=O)c2ccccc2C3=O)cc1	inactive	–
CC1COc2ccccc2N1C(=O)C(Cl)Cl (configuration not stated)	–	14.1 µM (active)
CCn1c2ccccc2c2cc(N)ccc21	–	13.1 µM (active)
O=C(O)c1cn(-c2ccc(F)cc2)c2cc(N3CCNCC3)c(F)cc2c1=O	inactive	–
COC(=O)c1ccc(C)cc1	inactive	–
CCCCC(CC)COCCC#N (configuration not stated)	inactive	–
CC1CCC(C(C)CS)CC1S (configuration not stated)	inactive	–
CC(C)c1ccc(C(C)C)cc1	inactive	–
CCCCCCCCCCCCCCCCCC(=O)OCC(CC)CCCC (configuration not stated)	inactive	–
CN(CCOc1ccc(CC2SC(=O)NC2=O)cc1)c1ccccn1 (configuration not stated)	inactive	–
C=C(C)C(=O)O[C@H]1C[C@@H]2CC[C@@]1(C)C2(C)C	inactive	–
O=C(O)c1cn(C2CC2)c2cc(N3CCNCC3)c(F)cc2c1=O	inactive	–
CCc1c(C)cc(N)c(CC)c1N	inactive	–
